The source of these data is PubChem BioAssay (NCATS).

Molecules are shown by their SMILES. Inconclusive results are not listed. Where a call stands in place of a potency, no number is given. Activity calls are given as the source filed them. The call rests on the fitted dose curve; in most records, active means well fitted inhibition curve with a large enough effect; inconclusive means small, poorly fitted or top-dose-only effect; inactive means no such curve, though single readings can be large or run the other way.

A short description of assay [1]: qHTS assay for measurement of the activity of small molecule inhibitors on Zika virus induced Caspase-3 activity in human iPSC derived neural progenitor cells (hNPCs) (AID 1224857). Further: nearly all actives have a fitted effect of over 65% in size. Put shortly:
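hNPCs seeded 350 cells/well, cultured 16–20 h; compounds added 1 h before ZIKV (2 FFU/cell), 37 C 6 h. Caspase-Glo 3/7 luminescence after 30 min RT; % inhibition from induction scaled to uninfected (0%) and infected (100%) wells.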
Background: qHTS replaces the single test concentration by a dilution series.

Assay [2] in a line: qHTS assay for measurement of the activity of small molecule inhibitors on Zika virus induced Caspase-3 activity in human astrocytoma cells (AID 1224859). Put shortly:
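Luminescence read-out (Caspase-Glo 3/7, 30 min RT) of caspase activity in SNB-19 cells infected 6 h with ZIKV, 2 FFU/cell, after 1 h compound pretreatment; % inhibition from induction normalised to uninfected (0%) and infected (100%) wells.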

`COc1cc(/C=C/C(N)=O)cc(OC)c1OC`: in assay [1], the Potency result was “inactive”. In addition, in assay [2], the compound was called inactive.
As for `CC(=O)Nc1ccc(S(=O)(=O)Nc2cc(C)on2)cc1`, the Potency result in assay [1] was “inactive”. The outcome in assay [2] was inactive.
For `CC(=O)c1cc2ccccc2s1`, the Potency result in assay [1] is “inactive”. Also, the outcome in assay [2] was inactive.
On to `CC(Oc1c(Cl)cccc1Cl)C1=NCCN1` (centres undefined), for which the Potency result in assay [1] was “inactive”. For the same compound, the call in assay [2] was inactive.
On to `OC1(c2ccc(Cl)c(C(F)(F)F)c2)CCN(CCCC(c2ccc(F)cc2)c2ccc(F)cc2)CC1`, for which the Potency result in assay [1] was “inactive”. In addition, in assay [2], the compound was called inactive.
Regarding `CCCc1c2oc(C(=O)O)cc(=O)c2cc2c(=O)cc(C(=O)O)n(CC)c12`, the Potency result in assay [1] is “inactive”. In assay [2], the compound was classed as inactive.
In the case of `Cc1cnc(NS(=O)(=O)c2ccc(N)cc2)nc1`, the Potency entry in assay [1] is “inactive”. In addition, the call in assay [2] was inactive.
As to `COc1ccccc1OCC1CNC(=O)O1` (centres undefined), the Potency entry in assay [1] is “inactive”. Further, in assay [2], the compound was classed as inactive.
As to `CN(C)CCN(Cc1ccsc1)c1ccccn1`, the Potency entry in assay [1] is “inactive”. For the same compound, the result in assay [2] was inactive.
For `CCS(=O)(=O)c1ccc(OC)c(C(=O)OC)c1`, in assay [1], the Potency result is “inactive”. Also, in assay [2], the outcome was inactive.
As to `CC(=O)OCC(=O)[C@@]1(O)[C@H](OC(C)=O)C[C@H]2[C@@H]3CCC4=CC(=O)C=C[C@]4(C)[C@@]3(F)[C@@H](O)C[C@@]21C`, in assay [1], the Potency entry was “inactive”. In assay [2], the outcome was inactive.
Turning to `CCCCN(CCN(CCCC)C(=O)N1CCOCC1)C(=O)N1CCOCC1`, the Potency result in assay [1] is “inactive”. The outcome in assay [2] was inactive.
Take `COc1cc(OC)nc(O[C@H](C(=O)O)C(OC)(c2ccccc2)c2ccccc2)n1`: in assay [1], the Potency entry was “inactive”. Moreover, in assay [2], the outcome was inactive.
As for `O=S(=O)(O)c1ccc2nc(-c3ccccc3)[nH]c2c1`, the Potency entry in assay [1] is “inactive”. For the same compound, the outcome in assay [2] was inactive.
For `Brc1ccc([C@H]2CN3CCSC3=N2)cc1`, the Potency result in assay [1] is “inactive”. In addition, the result in assay [2] was inactive.
For the compound `C[N+](C)(C)CCO`, the Potency entry in assay [1] is “inactive”. For the same compound, the compound was called inactive in assay [2].
With `CCOC(=O)[C@H](CCc1ccccc1)N[C@@H](C)C(=O)N(CC(=O)O)C1Cc2ccccc2C1`, the Potency result in assay [1] was “inactive”. The result in assay [2] was inactive.
